This is a sample that favours compounds with a hit; in the whole collection about 19% have one here.
KB-V1 MDR tox: kills drug-selected multidrug resistant KB-V1 cells | KB-V1 MDR cells viability, CellTiter-Glo, 72 h | Potency, µM (doses to about 46.1 µM), usual class: cytotoxic | 3.4% of 400,000 active | AID 1347076; note: nearly all actives have a fitted effect of over 60% in size
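Compound-treated KB-V1 multidrug-resistant cells, 72 h, 37 degrees C; viability by CellTiter-Glo. Fitted qHTS curves give the values.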
HT1080NT lethal: kills 2HG-producing HT-1080-NT fibrosarcoma cells | Potency, µM (top dose mostly 46.1 µM), usual class: cytotoxic | 1.6% of 360,000 active | HT-1080-NT fibrosarcoma viability, CellTiter-Glo ATP luminescence, 48 h;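 note: NT is the 2HG producing partner of a matched IDH1 knockdown line; nearly all actives have a fitted effect of over 55% in size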
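HT-1080-NT; 750 cells/well; 5% FBS RPMI; 48 h compound, 37 degrees C; CellTiter-Glo luminescence; curve fitting and curve-class assignment.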
DT40 TDP1 no CPT: qHTS for Inhibitors of human tyrosyl-DNA phosphodiesterase 1 (TDP1): qHTS in cells in absence of CPT; DT40 Tdp1-/- hTDP1 cells, no CPT, ATP luminescence, 48 h; AID 686978, 2013; 15% of 420,000 active; Potency, µM (highest dose often 46.2 µM), hits mostly inhibitors; note: nearly all actives have a fitted effect of over 55% in size
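Stably hTDP1-transfected Tdp1-null chicken DT40 cells were treated with library compounds minus camptothecin and grown for at least 48 hr at 37 °C, after which cellular ATP was quantified by luminescence.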
KB-3-1 tox: kills parental KB-3-1 adenocarcinoma cells | 1.4% of 400,000 active | KB-3-1 viability, CellTiter-Glo ATP luminescence, 72 h | Potency, µM (highest dose often 46.1 µM), hits mostly cytotoxic | AID 1347075; note: nearly all actives have a fitted effect of over 60% in size
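Cells are dispensed, compounds pinned in, plates held at 37 °C for 72 h, then CellTiter-Glo is added and luminescence read after 10 minutes. Cell line: parental KB-3-1 in phenol-red-free DMEM, 10% FBS.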
DT40 TDP1 CPT: growth inhibition of DT40 Tdp1-/-;hTDP1 cells with camptothecin (screen for TDP1 inhibitors). chicken DT40 Tdp1-/-;hTDP1 cells + 20 nM CPT, ATP luminescence, 48 h. Potency, µM (titrated, usually from 46.2 µM), actives largely listed as inhibitors. 12% of 420,000 active; note: nearly all actives have a fitted effect of over 55% in size
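Cell growth measured by CellTiter-Glo luminescence after a minimum 48 h, 37 C compound exposure with 20 nM CPT in Tdp1-knockout DT40 cells stably expressing hTDP1, seeded 400/well; qHTS titration format.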
HT1080 IDH1KD tx: kills HT-1080 cells with IDH1 knockdown; Potency, µM (series often up to 46.1 µM), hits mostly cytotoxic; 2% of 360,000 active; HT-1080 IDH1 knockdown viability, ATP luminescence, 48 h
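Assay cells: HT-1080 with IDH1 knockdown, 750 per well, RPMI/5% FBS. Exposure: 48 h at 37 °C following 2 h pre-incubation. Read: CellTiter-Glo luminescence; fitted concentration-response, curve class assigned.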
Numbers stand for hits; 0 = inactive; ? = inconclusive; - = not tested or not shown; ! = not active in a repeat; [ ] = another dose, or the depositor's remark. Calls come from the whole dose curve; as a rule, active = well fitted curve in the direction sought with a large enough effect; inconclusive = small, poorly fitted or top-dose-only effect, or another doubt; inactive = no such curve, though single readings can be large; an effect the other way counts as inactive or inconclusive.

SMILES	KB-V1 MDR tox	HT1080NT lethal	DT40 TDP1 no CPT	KB-3-1 tox	DT40 TDP1 CPT	HT1080 IDH1KD tx
Cc1cc(N/N=C/c2cccc(Br)c2)nc2ccccc12	21µM	0	0	0	0	0
N/C(=N\OC(=O)c1cc([N+](=O)[O-])ccc1Cl)c1cccnc1	?	0	?	?	?	0
COc1cc(Cl)c(C)cc1NC(=O)C1CCN(c2nc3ccccc3n3cccc23)CC1	-	-	16µM	-	?	-
Cc1ccc2[nH]c(=O)c(CNC(C)(C)C)cc2c1	0	0	0	0	0	0
O=C(N/C(=C\c1cccs1)C(=O)N1CCCCCC1)c1ccccc1	0	0	0	0	0	0
CCc1ccccc1N(C(=O)c1snc(C(N)=O)c1N)C(C(=O)NCC1CCCO1)c1ccc(OC)c(OC)c1 (stereo not given)	0	0	12µM	0	16µM	0
O=[N+]([O-])c1ccc(/C=N/NC(=S)Nc2ccccc2)o1	?	0	23µM	0	15µM	0
COC(=O)CNC(c1ccccc1)c1cc(Br)ccc1NC(=O)c1ccccc1 (stereo not given)	0	-	?	0	20.6µM	-
CCN1CCN(Cc2ccc(OC)c(OCc3ccccc3)c2)CC1	0	0	?	0	0	0
CCn1c(CNC(=O)Cc2ccc(OC)cc2)nnc1SCCOc1ccccc1	0	0	16.4µM	0	?	0
CCOc1cccc(C(=O)N(Cc2ccc(N(C)C)cc2)CC2CCCO2)c1 (stereo not given)	-	-	16µM	-	15µM	-
CCn1c(=O)c2sccc2n2c(CCC(=O)Nc3cc(C)cc(C)c3)nnc12	?	-	0	0	0	-
Cc1cccc(S(=O)(=O)Nc2ccc(-c3cn4ccccc4n3)cc2)c1	23.1µM	0	0	0	0	0
CCc1ccccc1NC(=O)CCNS(=O)(=O)c1ccc2c(c1)CCN2C(=O)C1CC1	0	-	18µM	0	?	-
C/C(=N\NC(=O)C1CC1)c1ccc(C)c(C)c1	0	0	0	0	0	0
CCCNC(=O)C1(C)CCN(C(=O)COCc2ccccc2)C1 (stereo not given)	0	?	0	0	0	?
CCOCCCNS(=O)(=O)c1ccc(NC(=O)N2c3ccccc3Sc3ccccc32)cc1	?	?	?	?	23µM	?
CCCc1cc(=O)[nH]c2nnc(SCCC(C)C)n12	-	-	0	-	0	-
O=C(NCCCN1CCN(c2ccccc2)CC1)C1CCCN(c2ncnc3c2nc2n3CCCCC2)C1 (stereo not given)	0	0	?	0	23.1µM	0
CCS(=O)(=O)c1ccc(-c2csc(-c3ccccc3Cl)n2)c(Cl)c1Cl	0	0	23µM	0	?	0
CC1S/C(=N/N=C2CCC(C(C)(C)C)CC2)NC1=O (stereo not given)	0	0	?	0	?	0
S=c1[nH]nc(Cn2cnc3ccccc32)n1-c1ccccc1Cl	0	0	0	0	0	0
C/C(=N\S(=O)(=O)c1ccc(C)cc1)N(C)C	0	?	0	0	0	0
CCOc1ccc(N(CC)C(=O)Cn2cnc3sc(C)c(S(=O)(=O)N4CCN(c5ncccn5)CC4)c3c2=O)cc1	0	-	9.2µM	0	13µM	-
O=C(CCS(=O)(=O)c1ccc(Cl)cc1)Nc1ccc(N2CCOCC2)cc1	0	0	15µM	0	21µM	0
N/C(=N\OC(=O)/C=C/c1ccccc1)c1ccccc1	0	0	0	0	0	0
COc1ccc(C2c3ccc(O)cc3Oc3ncn(Cc4ccco4)c(=N)c32)cc1OC (stereo not given)	0	?	?	0	?	?
CCOc1cccc(CN2CCCC(N3CCN(c4cccc(Cl)c4)CC3)C2)c1O (stereo not given)	0	0	?	0	0	0
